An excerpt weighted towards active compounds, which were near 19% of everything screened.
HT1080-NT tox = qHTS for induction of synthetic lethality in tumor cells producing 2HG: qHTS for the HT-1080-NT fibrosarcoma cell line. Potency, µM (doses to about 46.1 µM), inactives show at the highest dose activity, negative = less viability, hits mostly cytotoxic. 1.6% of 360,000 active. HT-1080-NT fibrosarcoma viability, CellTiter-Glo ATP luminescence, 48 h;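 also: NT is the 2HG producing partner of a matched IDH1 knockdown line; potency is read from the fitted curve at half-maximal effect; 0% = DMSO-treated cells and -100% = media-only wells without cells; nearly all actives have a fitted effect of over 55% in size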
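750 cells/well, RPMI + 5% FBS; 2 h settle, compound pin-transfer, 48 h at 37 degrees C. CellTiter-Glo 10 min RT, luminescence. Normalized to DMSO and media-only wells.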
DT40 TDP1 CPT = qHTS for Inhibitors of human tyrosyl-DNA phosphodiesterase 1 (TDP1): qHTS in cells in presence of CPT. chicken DT40 Tdp1-/-;hTDP1 cells + 20 nM CPT, ATP luminescence, 48 h. Potency, µM (top dose mostly 46.2 µM), for inactives: at the highest dose activity change, negative = growth inhibition, actives largely listed as inhibitors. 12% of 420,000 active. AID 686979, 2013; also: potency is read from the fitted curve at half-maximal effect; nearly all actives have a fitted effect of over 55% in size
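Chicken DT40 Tdp1-/- cells complemented with human TDP1, 400 cells/well, exposed to compounds plus 20 nM camptothecin for at least 48 h at 37 C; viability read as ATP content by CellTiter-Glo luminescence.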
HT1080 IDH1KD tx = qHTS for induction of synthetic lethality in tumor cells producing 2HG: qHTS for the HT-1080-IDH1KD cell line | HT-1080 IDH1 knockdown viability, ATP luminescence, 48 h | Potency, µM (top dose mostly 46.1 µM), without a hit: at the highest dose activity, negative = toxicity, actives largely listed as cytotoxic | 2% of 360,000 active | AID 686971, 2013;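 also: potency is read from the fitted curve at half-maximal effect; 0% = DMSO wells and -100% = cell-free medium wells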
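After a 2 h attachment period, IDH1KD HT-1080 cells took pin-transferred compound for 48 h at 37 °C; ATP-based luminescence after 10 min room-temperature reagent incubation reported viability.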
IL1B secr inh = qHTS for Inhibitors of Inflammasome Signaling: IL-1-beta AlphaLISA Primary Screen. THP-1 LPS/ATP IL-1B secretion, AlphaLISA, 16 h; stronger effect = lower value. activity change, % at 57.5 µM. 4.7% of 360,000 active. AID 743279, 2014; in the data active = activity change below about -50%; inconclusive = mostly about -30% to -49%
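THP-1 cells pretreated 1 hr with compounds (up to 57.5 uM final), then stimulated with LPS (250 ng/mL final) plus ATP (1.25 mM final); secreted IL-1B measured by AlphaLISA after 16 hr, decreased signal indicating inhibition.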
TDP1 cell noCPT = qHTS for Inhibitors of human tyrosyl-DNA phosphodiesterase 1 (TDP1): qHTS in cells in absence of CPT; DT40 Tdp1-/- hTDP1 cells, no CPT, ATP luminescence, 48 h; Potency, µM (series often up to 46.2 µM), for inactives: at the top dose activity change, negative = growth inhibition, actives largely listed as inhibitors; 15% of 420,000 active; also: potency is read from the fitted curve at half-maximal effect; nearly all actives have a fitted effect of over 55% in size
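Growth of hTDP1-complemented DT40 Tdp1-knockout cells is measured by ATP luminescence after at least 48 hr compound exposure at 37 °C, with DMSO substituting for the 20 nM CPT used in the parallel screen.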
* hit, by the source's call; ? = inconclusive; . = not tested or not shown. Unless noted, calls follow the shape of the dose curve; as a rule, active = well fitted curve in the direction sought with a large enough effect; inconclusive = small, poorly fitted or top-dose-only effect, or another doubt; inactive = no such curve, though single readings can be large; an effect the other way counts as inactive or inconclusive. Unless noted, % is scaled to controls: 0 for no effect and ±100 for the full control effect.

SMILES | HT1080-NT tox | DT40 TDP1 CPT | HT1080 IDH1KD tx | IL1B secr inh | TDP1 cell noCPT
Cc1cc(OC(=O)c2cccc(F)c2)c([N+](=O)[O-])c(=O)[nH]1 | 1.4% | -2.7% | -3.2% | 7.5 | -3.2%
CCOC(=O)C1CCCN(C(=O)c2cccc(S(=O)(=O)N(Cc3ccccc3)c3ccccc3OC)c2)C1 (configuration not stated) | -6.4% | 23.1µM* | 4.3% | -14.5 | 16.4µM*
CCOC(=O)c1cc(C(=O)OCC)c2cccc(C)n2c1=O | 12.2% | 7.31µM* | 2.4% | -4.3 | 13µM*
CCOc1ccc(/C=N/NC(=O)Cn2ccnc2C)cc1 | 10.5% | -9.5% | 10.1% | 0.4 | -8.6%
CC(=O)Nc1ccc(Sc2ccc([N+](=O)[O-])o2)cc1 | 4.11µM* | 2.59µM* | 5.8µM* | -97.3* | 2.59µM*
Cc1ccc(Cl)cc1NC(=S)NN | ? | ? | ? | 26.1 | ?
CCOc1ccccc1C(=O)NN1C(=O)CCC1=O | -0.5% | ? | 7.8% | 54.4 | 18.4µM*
C=C(C)C1CCC(C)=C1COC(=O)Nc1ccccc1 (configuration not stated) | 14.2% | ? | 2.9% | -61.6* | ?
Cc1c(CNC(=O)C2CCC(=O)N(CCc3ccccc3)C2)cnn1C (configuration not stated) | -7.2% | -14.8% | -1.3% | 7.1 | -12.8%
CCOC(=O)c1cc(-c2ccccc2)n(CCCC(=O)Nc2ccc(C(C)C)cc2)c1C | . | ? | . | . | 20.6µM*
Cc1cccc(NC(=O)CN2CCN(C(=O)CNC(=O)c3ccc(-c4ccccc4)cc3)CC2)c1C | ? | 4.61µM* | 10.3µM* | 37.6 | 2.31µM*
CCCCNC(=O)c1nc(C2CCN(S(=O)(=O)c3ccc(OC(F)(F)F)cc3)CC2)oc1-c1ccccc1 | -11.2% | 7.31µM* | -14.5% | -7.9 | 6.51µM*
COC(=O)[C@@]1(Cc2ccc(F)cc2)[C@H]2c3cc(C(=O)N4CCCC4)n(CC4CC4)c3C[C@H]2CN1C(=O)c1ccccc1 | ? | ? | ? | 0.0 | ?
O=C1/C(=C/N(C(=O)c2ccco2)c2ccc(Br)cc2)Sc2ccccc21 | ? | ? | ? | -13.8 | 14.6µM*
O=C(CCN1C(=O)/C(=C/c2ccc(Cl)cc2)SC1=S)Nc1cccnc1 | 12.4% | 29.1µM* | 17.6% | 5.9 | ?
CCCn1c(C(C)Nc2nc(-c3ccc(C)cc3)cs2)nc2cc(Cl)c(Cl)cc21 (configuration not stated) | 7.0% | ? | 2.2% | 35.9 | -36.5%
Cc1ccc(Cl)cc1NC(=O)C[n+]1ccc(Cc2ccc([N+](=O)[O-])cc2)cc1 | ? | 5.8µM* | -14.7% | -82.5* | 5.17µM*
COc1ccc(-c2[nH]c(-c3cccc(OC)c3)nc2SCC(=O)NC2CCCC2)cc1 | -21.8% | 20.6µM* | ? | -23.1 | 23.1µM*
COc1ccc(-c2nn(-c3ccccc3)cc2CNC[C@H]2O[C@@H](n3cnc4c(N)ncnc43)[C@H](O)[C@@H]2O)cc1 | 3.8% | -10.9% | -0.6% | ? | -15.2%
COc1ccc(CCC(=O)N2CCN(c3cccc(C)c3C)CC2)cc1 | -1.9% | ? | -6.1% | -10.7 | ?
CCc1ccc(C2c3[nH]c4ccccc4c3CCN2C(=O)c2ccc(=O)n(C)n2)cc1 (configuration not stated) | -28.8% | ? | ? | 29.8 | ?
CCOc1ccc(C(=O)C(C)OC(=O)Cn2[nH]c(=O)c3ccccc3c2=O)cc1 (configuration not stated) | -2.9% | -26.0% | 0.1% | -0.2 | -27.0%
Cn1c(=O)c2c(nc(Sc3ncccn3)n2Cc2ccc(Cl)cc2)n(C)c1=O | -3.4% | 11.6µM* | -11.7% | 14.7 | ?
COc1ccc(C(Sc2ccccc2)c2ccccc2)cc1OC (configuration not stated) | -4.6% | -15.1% | -2.1% | -29.1 | -29.3%
O=C(CCC(=O)Nc1ccccc1)NNC(=O)COc1ccccc1 | 0.0% | 0.7% | 1.1% | 5.6 | -12.7%
SMILES | HT1080-NT tox | DT40 TDP1 CPT | HT1080 IDH1KD tx | IL1B secr inh | TDP1 cell noCPT
O=C(C[n+]1ccc(Cc2ccccc2)cc1)Nc1ccc([N+](=O)[O-])cc1Cl | -3.6% | ? | 1.0% | ? | 14.6µM*
COc1ccc(OC)c(NC(=O)c2oc3c(c2C)C(O)CC(C)(C)C3)c1 (configuration not stated) | 5.9% | 14.6µM* | -0.2% | -4.1 | ?
O=C(Nc1cccc(OC(F)(F)F)c1)C1Cc2c(-c3ccco3)ccnc2O1 (configuration not stated) | -9.4% | ? | ? | -21.4 | 18.4µM*
COc1ccccc1CN1C(=O)c2cccc3cccc(c23)C1=O | 7.1% | -19.5% | 5.0% | -6.1 | ?
O=C(O)c1cccc(NC(=O)c2cc3cc(Br)cc(Br)c3oc2=O)c1 | . | -1.9% | . | . | -1.7%
CCN(CC)S(=O)(=O)c1cccc(C(=O)Nc2ccc(C#N)cc2)c1 | -1.6% | ? | -18.6% | -15.5 | 8.2µM*
C=C(C)Cn1c(SCC(=O)Nc2cccc(Cl)c2)nc2sc3c(c2c1=O)CCCC3 | . | ? | . | . | 14.6µM*
N#Cc1cc(-c2ccccc2)nc(Oc2ccccc2)n1 | -9.5% | ? | 3.2% | ? | 18.4µM*
C=Cc1ccc(Cn2c(C)c(C(=O)NCc3cccc(C)c3)sc2=O)cc1 | -20.7% | -33.2% | ? | 0.0 | -12.6%
Cc1ccc(NC(=O)CN2C(=O)c3ccccc3Sc3ccc(C(=O)N4CCOCC4)cc32)cc1C | . | 0.4% | . | . | 1.2%
COc1ccc(-c2noc(C(C)NC(=O)c3ccco3)n2)cc1 (configuration not stated) | . | 18.4µM* | . | . | 14.6µM*
C/C=C/c1ccc(OCC(=O)Nc2ccc(OC)c(OC)c2)c(OC)c1 | -25.5% | 16.4µM* | -17.4% | -25.0 | 23.1µM*
CC(C)CCCC(C)N (configuration not stated) | . | 2.9% | . | . | -6.3%
CCOC(=O)C1=NOC2(C1)C(=O)Nc1c(Cl)cccc12 (configuration not stated) | ? | 3.3% | -0.3% | -18.3 | -9.2%
CC(=O)Nc1cccc(NC(=O)C2(c3cccs3)CCOCC2)c1 | . | -0.5% | . | . | -7.0%
CN(C)CCNc1ncnc2c1ncn2[C@H]1CN(Cc2cccnc2)C[C@@H](CO)O1 | 13.1% | 1.4% | 18.9% | 32.8 | -14.6%
COc1cccc(/C(O)=C/c2nc3ccc(C(=O)NCCc4ccc(Cl)cc4)cc3[nH]c2=O)c1 | 18.4µM* | 6.51µM* | ? | 28.1 | 6.51µM*
CCOC(=O)C1=CCN(S(=O)(=O)c2ccc(C)cc2)C1c1cccc(Br)c1 (configuration not stated) | -26.1% | 16.4µM* | ? | -17.9 | ?
COCCCn1c(=N)c(C(=O)NCC2CCCO2)cc2c(=O)n3cc(C)ccc3nc21 (configuration not stated) | . | -2.9% | . | . | -2.1%
CC(C)Cc1nn2c(=O)cc(COC(=O)c3ccccc3NC(=O)c3cccs3)nc2s1 | . | -15.8% | . | . | ?

Screens from PubChem BioAssay.
